Screening results from PubChem.
KDM5B inh = inhibitors of human KDM5B histone demethylase | Potency, µM (top dose mostly 57.7 µM), usual class: inhibitors | 220,000 tested, 2.6% active | KDM5B demethylase, FDH-coupled NADH fluorescence (FDH is formaldehyde dehydrogenase) | Q9UGL1; note: potency is the fitted concentration of half-maximal effect; 0% is about no effect; nearly all actives have a fitted effect of over 70% in size
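Inhibition is measured as reduced NADH fluorescence generation from FDH coupling to formaldehyde release. Truncated KDM5BΔAP at 200 nM final acts on H3K4me3 peptide (12.5 µM in substrate mix) in pH 7.5 HEPES buffer with Tween-20, 30 min, room temperature.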
SNCA viab count = reduces viability of HEK-293 SNCA reporter cells | Potency, µM (highest dose often 57.1 µM), inactives show top-dose activity change, negative = cytotoxicity, hits mostly cytotoxic | 150,000 tested, 0.12% active | HEK-293-SNCA-luc viability, GF-AFC fluorescence, 24 h;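 note: potency is the fitted concentration of half-maximal effect; 0% = DMSO-treated cells and -100% = medium-only wells without cells; nearly all actives have a fitted effect of over 30% in size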
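HEK-293-SNCA-luc cells (1500/well) plated 24 h, then exposed 24 h to a dilution series; GF-AFC added 30 min at 37C, fluorescence 405/540 nm; normalised to medium-only and DMSO wells, Hill fit.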
SNCA expr inh = SNCA gene expression inhibition; HEK-293 SNCA-luciferase knock-in, luminescence, 24 h; Potency, µM (series often up to 57.2 µM), for the others: top-dose activity change, negative = inhibition, usual class: inhibitors; 140,000 tested, 0.17% active;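 note: potency is the fitted concentration of half-maximal effect; plate controls were DMSO cells for no effect and cell-free wells for full effect; nearly all actives have a fitted effect of over 45% in size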
IP6K1 inhibitor = inhibitors of human IP6K1; IP6K1 kinase, ADP-Glo luminescence, 2 h; stronger effect = lower value; activity change, % (series mostly up to about 58 µM); 140,000 tested, 0.81% active; in the data active = activity change below about -25%; note: % is set by controls: 0 for no effect and ±100 for the full control effect
Target sequence (Q92551 whole entry, looked up): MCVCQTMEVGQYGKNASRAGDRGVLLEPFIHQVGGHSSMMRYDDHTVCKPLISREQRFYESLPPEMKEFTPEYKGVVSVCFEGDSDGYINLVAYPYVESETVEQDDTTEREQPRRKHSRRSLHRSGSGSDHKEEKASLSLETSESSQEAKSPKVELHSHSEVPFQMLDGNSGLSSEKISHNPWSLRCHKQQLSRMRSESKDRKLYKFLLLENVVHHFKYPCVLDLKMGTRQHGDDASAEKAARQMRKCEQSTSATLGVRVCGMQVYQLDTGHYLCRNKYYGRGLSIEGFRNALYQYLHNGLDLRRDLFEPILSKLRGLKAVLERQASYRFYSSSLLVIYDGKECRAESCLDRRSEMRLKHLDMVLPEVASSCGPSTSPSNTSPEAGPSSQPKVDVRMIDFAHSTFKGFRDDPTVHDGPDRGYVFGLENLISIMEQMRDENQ
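ADP-Glo luminescence measures ADP made by human IP6K1 during a 2 h RT reaction with ATP/IP6 (mix at 1.3 mM/130 uM); top library doses 57.5 and 19.1 uM final.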
* = called active by the depositor; i = inactive; u = inconclusive; x = no result given; ! = not active in a repeat; [ ] = another dose, or the depositor's remark. Only some compounds are listed: those with a hit (about 2.8% of all), similar ones and a draw of the others. Unless noted, calls come from the whole dose curve; as a rule, active = well fitted curve in the direction sought with a large enough effect; inconclusive = small, poorly fitted or top-dose-only effect, or another doubt; inactive = no such curve, though single readings can be large; an effect the other way counts as inactive or inconclusive.

SMILES	KDM5B inh	SNCA viab count	SNCA expr inh	IP6K1 inhibitor
COc1ccccc1-c1nc(-c2c(C)noc2C)cc2cc(CN(C)C)oc12	35µM*	-4%[87.6 µM]	52%[87.6 µM]	19
O=C(Nc1ccc(Cc2nc3ccccc3s2)cc1)C1CC=CCC1 (stereo not drawn)	i	x	x	x
CCNc1ncc(C(=O)N(CCc2ccccc2)Cc2ccco2)cn1	28µM*	-2%	-23%	4
Cc1cc(C)c2oc(C(=O)N(Cc3cccs3)c3ccccn3)cc(=O)c2c1	i	x	x	x
Cn1nccc1-c1cc2c(ccn2C)c(C(=O)NCc2cccnc2)n1	i	1%[87.6 µM]	10%[87.6 µM]	32
Cn1cnc2cc(-c3ccc(F)cc3)cc(C(=O)NCCCn3ccnc3)c21	40µM*	0%[87.6 µM]	-11%[87.6 µM]	0
COc1ccc(-c2ccc3nnc(CNC(=O)Cc4cccc(OC)c4)n3n2)cc1	25µM*	-7%	-1%	-6
NC(=O)c1ccc(-c2ncc3cnc(-c4cccc(F)c4)cn23)cc1	u	2%[87.6 µM]	-7%[87.6 µM]	-12
O=C(NCCC1=CCCCC1)c1noc(-c2ccc[nH]c2=O)n1	32µM*	-4%	u	-2
Cc1nnc2ccc(N3CCN(C(=O)Nc4ccc(Cl)cc4)CC3)nn12	x	x	x	11
O=C(c1cccc2[nH]ccc12)N1CCC(n2cc(-c3nc(-c4ccccc4)no3)nn2)C1 (stereo not drawn)	25µM*	-27%	6%	6
CCOc1ccc(C(=O)c2oc3ccccc3c2NC(=O)c2cc(-c3ccc(Cl)cc3)on2)cc1	i	8%	-14%	4
Cc1ccccc1-c1[nH]nc2ncc(-c3ccsc3)nc12	32µM*	-23%[87.6 µM]	-33%[87.6 µM]	21
Cc1ccc(Nc2nc(N)c(C(=O)c3ccccc3Cl)s2)c(C)c1	i	x	x	x
Cc1noc(-c2cccc(F)c2)c1C(=O)NCCc1cccc(Cl)c1	i	13%	-20%	-3
CC(=O)c1c(C)nn(CC(=O)N2CCN3C(=O)CN(C)C(=O)C3C2)c1C (stereo not drawn)	i	0%	6%	-10
O=c1c2nc(-c3ccccc3F)ccc2ncn1Cc1ccccn1	u	-1%[87.6 µM]	4%[87.6 µM]	-4
CN(c1ccccc1)c1cc(=O)c2ccnc(-c3cccnc3)c2o1	i	-3%[87.6 µM]	u	-22
CSCc1ccc(C(=O)Nc2ccc3c(c2)NC(=O)CS3)cc1	i	x	x	x
O=C(c1cc(C2CC2)nc2onc(C3CCNCC3)c12)N1CCOCC1	56µM*	5%	-5%	1
O=C([C@@H]1CCCN1Cc1cc(=O)c2cc(F)ccc2[nH]1)N1CCCCC1	28µM*	4%	-7%	9
CCC(=O)N1CCc2c(sc3ncnc(NCc4ccccn4)c23)C1	28µM*	8%	37%	-8
COc1ccc(C(=O)N2CCC[C@H]2c2nc(-c3ccc(OC)c(OC)c3)no2)c(C)c1	28µM*	-16%	20%	4
Cc1ccc([N+](=O)[O-])cc1S(=O)(=O)N1CCn2cccc2C1c1ccccc1 (stereo not drawn)	u	7%	-9%	-5
CC(C)(C)C(=O)Nc1ccc(-c2nc3ccccc3s2)cc1	i	-9%	1.4µM*	-6
SMILES	KDM5B inh	SNCA viab count	SNCA expr inh	IP6K1 inhibitor
Cc1ccc(C#N)c(N2CC[C@@]3(O)CCN(S(=O)(=O)N(C)C)C[C@H]3C2)n1	28µM*	-17%	-21%	0
COc1ccc(-c2cc3nc4c(c(=O)n3[nH]2)CN(C(=O)Cc2ccc(NC(C)=O)cc2)CC4)cc1	14µM*	5%	8.9µM*	0
CC1=C[C@@H](CNC(C)C)[C@H](C(C)C)C[C@H]1Cc1nnc(-c2ccc([N+](=O)[O-])cc2)o1	i	u	u	-4
O=C(O)CNS(=O)(=O)c1ccc(Br)cc1	i	x	x	x
COc1ccc(CCc2nc3nccc(-c4ccc(OC)cc4)n3n2)cc1	25µM*	2%	51%	-11
O=C(O)CC[C@@H]1CN(c2cnccn2)CC[C@@H]1N1CCOCC1	u	-4%	10%	1
Cc1c(Cl)cccc1NC(=O)CCNC(=O)c1cccs1	i	x	x	x
CCC(NC(=O)c1ccc2nc(-c3ccc(F)cc3)cn2c1)c1cccnc1 (stereo not drawn)	28µM*	2%	95%	-5
Cc1ccc(-c2nnn(Cc3ncc(-c4ccccc4)o3)n2)cc1	i	x	x	x
CC(C)c1nc2nccc(-c3ccccc3)n2n1	28µM*	0%	10%	-5
Cc1cccc(N2CCN(c3ncncc3-c3nc(-c4ccccc4)no3)CC2)c1	22µM*	4%	79%	1
O=C(NCc1ccco1)c1ccc2c(c1)CC(=O)N2Cc1cccc(F)c1	i	5%	27%	-13
COc1ccccc1C(=O)N1CCN(Cc2ccccc2-c2ccc(C)c(Cl)c2)CC1	x	-8%[12.5 µM]	-30%	-4
CN(C)c1cccc(C(=O)NC2CCN(c3cc(-c4ccccc4)[nH]n3)C2)c1 (stereo not drawn)	25µM*	-18%	174%	6
O=C(NCc1cnccn1)c1ccc(-c2ncc3cnc(C4=CCOCC4)cn23)cc1	35µM*	4%[87.6 µM]	-9%[87.6 µM]	-9
CN(Cc1ccccc1)Cc1cc(C[C@H]2CNCC[C@H]2CC(=O)N2CCN(c3ccccn3)CC2)no1	18µM*	-1%	u	0
O=C(c1ccccc1)c1ccc(OCC(=O)N(Cc2nc3ccccc3c(=O)[nH]2)CC2CCCO2)cc1 (stereo not drawn)	i	x	x	x
O=C1NC2(CCN(Cc3ccsc3)C2)COc2ccccc21 (stereo not drawn)	35µM*	-4%[87.6 µM]	34%[87.6 µM]	23
CCOc1cc(C2Nc3ccc(C)cc3[C@H]3OCCC[C@@H]23)cc(Br)c1O (stereo partly drawn)	i	x	x	x
COCCNC(=O)c1cc(Br)cn2ccnc12	40µM*	5%[87.6 µM]	21%[87.6 µM]	-5
C=CCN(CC=C)C(=O)CSc1nnc(-c2c[nH]c3ccccc23)o1	i	x	x	x
O=c1n(-c2cccc(Cl)c2)nc2n1CCN(Cc1ccccc1)C2	89µM*	-14%	20%	8
Cn1cc(C(=O)N2CCC3(CC2)CN(c2ncccn2)CC3CO)cn1 (stereo not drawn)	25µM*	-5%	24%	6
O=c1oc2ccc(Cl)cc2cc1-c1nc(-c2ccccc2)cs1	i	x	x	x
O=C(NCc1ccc(Cl)cc1)c1ccnc2[nH]ccc12	28µM*	0%[87.6 µM]	24%[87.6 µM]	4
CC1(C(=O)NCCCn2ccnc2)CCc2cnc(NCc3ccccc3)nc21 (stereo not drawn)	40µM*	-6%[87.6 µM]	u	2
CC(CCc1ccccc1)NC(=O)c1ccc(Cn2ccn3nc4c(c3c2=O)CCCC4)cc1 (stereo not drawn)	35µM*	-2%	-21%	23
CC(C)NC(=O)c1nc(-c2cccnc2)c2cnccn12	35µM*	-1%[87.6 µM]	8%[87.6 µM]	3
COc1ccccc1C(=O)N[C@H]1[C@H](O)[C@H](O)C[C@@H]1c1ccc(N2CCOCC2)nc1	u	-6%[87.6 µM]	45%[87.6 µM]	-4
c1ccc2c(-c3nc4ccncc4[nH]3)c[nH]c2c1	40µM*!	-5%[87.6 µM]	31%[87.6 µM]	14
